# The list is not random: actives were taken first. Their share in the collection is about 19%.
# TDP1 cell CPT = DT40-hTDP1 cell growth loss with CPT. AID 686979. Potency, µM (series often up to 46.2 µM), for the others: at the top dose activity change, negative = growth inhibition, usual class: inhibitors. chicken DT40 Tdp1-/-;hTDP1 cells + 20 nM CPT, ATP luminescence, 48 h. 420,000 tested, 12% active; further: potency means the concentration at half of the fitted maximal effect; on the % scale 0 is the no-effect control and ±100 the full control effect; nearly all actives have a fitted effect of over 55% in size
#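 Chicken DT40 Tdp1-/- cells stably complemented with human TDP1 were seeded at 400 cells/well in medium containing 20 nM camptothecin, exposed to pin-transferred compounds, and grown at 37 °C for at least 48 hr. Viability was read as ATP luminescence.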
# IL-1B inflam inh = inflammasome signaling inhibition, IL-1 beta readout; AID 743279; THP-1 LPS/ATP IL-1B secretion, AlphaLISA, 16 h; stronger effect = lower value; activity change, % at 57.5 µM; 360,000 tested, 4.7% active; in the data active means activity change below about -50%; inconclusive means mostly about -30% to -49%; further: on the % scale 0 is the no-effect control and ±100 the full control effect
#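 THP-1 cells pretreated 1 hr with compounds (up to 57.5 uM final), then stimulated with LPS (250 ng/mL final) plus ATP (1.25 mM final); secreted IL-1B measured by AlphaLISA after 16 hr, decreased signal indicating inhibition.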
# Chronic BCR inh = inhibitors of chronic active B-cell receptor signaling. 340,000 tested, 0.05% active. ABC-DLBCL IkBa-CBG/CBR reporter, luminescence ratio, 4 h. Potency, µM (highest dose often 46.1 µM), for inactives: top-dose activity change, negative = inhibition, hits mostly inhibitors; active means well fitted inhibition curve with a large enough effect in the signal ratio, with a control signal flat, not every such curve was filed as active; inconclusive means small, poorly fitted or top-dose-only effect, or effect the other way, or a change in a side signal; the % refers to the signal ratio;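 further: potency means the concentration at half of the fitted maximal effect; plate controls were basal doxycycline-induced cells for no effect and cells given 10 µM MG132 for full effect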
#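 TMD8 ABC-DLBCL cells carrying doxycycline-inducible green luciferase fused to IkappaBalpha plus unfused red luciferase were exposed to compounds (up to 46 uM) for 4 hrs at 37C. Activity came from the overlap-corrected green/red luminescence ratio.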
# MCF10A rereplic = inducers of DNA re-replication in MCF 10A breast cells | Potency, µM (highest dose often 46.1 µM), inactives show at the highest dose activity, positive = re-replication, hits mostly activators | MCF 10A DNA re-replication, Hoechst nuclear intensity, 48 h | 350,000 tested, 2.9% active; further: potency means the concentration at half of the fitted maximal effect; % of control where 0% means no effect; nearly all actives have a fitted effect of over 50% in size
# SW480 rereplic = DNA re-replication induction in SW480 cells; SW480 DNA re-replication, Hoechst DNA content imaging, 48 h; Potency, µM (doses to about 46.1 µM), inactives show at the highest dose re-replication activation, hits mostly activators; 340,000 tested, 1.8% active; further: potency means the concentration at half of the fitted maximal effect; % of control where 0% means no effect; nearly all actives have a fitted effect of over 55% in size
#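 Per well, 250 cells were exposed to pinned compound for 48 hr. Nuclear DNA was visualised with Hoechst (40 min, 37 C) and total object intensity recorded by fluorescence scanning.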
# TDP1 cell noCPT = qHTS for Inhibitors of human tyrosyl-DNA phosphodiesterase 1 (TDP1): qHTS in cells in absence of CPT. AID 686978, 2013. DT40 Tdp1-/- hTDP1 cells, no CPT, ATP luminescence, 48 h. Potency, µM (doses to about 46.2 µM), for the others: top-dose activity change, negative = growth inhibition, actives largely listed as inhibitors. 420,000 tested, 15% active; further: potency means the concentration at half of the fitted maximal effect; on the % scale 0 is the no-effect control and ±100 the full control effect; nearly all actives have a fitted effect of over 55% in size
#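 No-CPT arm: Tdp1-/-;hTDP1 DT40 cells (400/well) plus compounds, incubated ≥48 hr at 37 °C. Readout CellTiter-Glo luminescence.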
# * = called active by the depositor; u = inconclusive; x = no result shown; [ ] = dose if it differs, or a comment. Unless noted, the call rests on the fitted dose curve; in most records, active means well fitted curve in the direction sought with a large enough effect; inconclusive means small, poorly fitted or top-dose-only effect, or another doubt; inactive means no such curve, though single readings can be large; an effect the other way counts as inactive or inconclusive.
SMILES,TDP1 cell CPT,IL-1B inflam inh,Chronic BCR inh,MCF10A rereplic,SW480 rereplic,TDP1 cell noCPT
O=C(NCCc1nc2ccccc2[nH]1)/C(=C/c1ccc2c(c1)OCO2)NC(=O)c1ccccc1,-22%,18,-36%,-2%,-1%,-28%
Cc1cccc(NC(=O)/C(C#N)=C/c2cccc([N+](=O)[O-])c2)n1,-5%,16,u,21µM*,u,-23%
COc1ccc(N(C(=O)c2ccc(C(C)(C)C)cc2)S(=O)(=O)c2ccc(Cl)cc2)cc1,u,x,x,x,x,21µM*
COc1cc(-c2nc3nc[nH]n3c2Nc2ccc(C(C)C)cc2)ccc1O,23µM*,x,x,x,x,7.3µM*
CNS(=O)(=O)c1cc(Nc2ncnc3sccc23)ccc1C,15µM*,-30,-12%,13%,4%,u
CN(CCOCCOc1ccc(Cl)cc1Br)Cc1ccccc1,-23%,-80*,1%,5%,6%,u
CN(C)/C=N/c1nc2nccc(-c3cccc(Cl)c3)n2n1,u,-52*,5%,-39%,-56%,-4%
Cc1ccc(C2CC(=O)c3cnc(N4CCc5ccccc5C4)nc3C2)cc1 (configuration not stated),u,15,2%,17%,6%,18µM*
C[C@@H]1CC=C[C@H]2[C@H]1C(=O)N(Cc1ccccc1)[C@H]2c1cccc([N+](=O)[O-])c1,21µM*,0,8%,-1%,-5%,23µM*
Cc1ccccc1NS(=O)(=O)c1ccc2[nH]cc(C(=O)N3CCCC3)c(=O)c2c1,-3%,x,0%,x,x,9%
CCC(C)Sc1ccc([C@@H]2[C@@H]3C(=O)N(C)C(=O)[C@@H]3[C@]3(C(=O)OC)CCCCN23)cc1 (some centres not stated),18µM*,-24,0%,-40%,-3%,u
Cc1ccc(C(=O)N(Cc2ccc(N(C)C)cc2)Cc2ccco2)cc1,u,x,x,x,x,21µM*
Cc1cc(C(=O)Nc2cccc(-c3nc(CNC(=O)c4cc5ccccc5[nH]4)c(C)o3)c2)c(C)o1,24%,x,x,x,x,-13%
CCN(CC)CCCN1CC(=O)N2[C@@H](Cc3c([nH]c4ccccc34)C2(C)C)C1=O,-5%,-29,0%,7%,-9%,20%
CCN1C(=O)[C@H]2[C@@H](c3ccc(C)cc3)N3C(=O)N(c4ccccc4)C(=O)[C@@]3(Cc3ccc(Cl)cc3)[C@H]2C1=O,u,-20,16%,3%,65%,u
CC(C)(CC(=O)O)CC(=O)N1CCN(c2nc3ccc(Cl)cc3s2)CC1,-16%,28,5%,3%,-10%,11%
COCc1ccc(C(=O)N2CCCC(Nc3ccc(C(C)C)cc3)C2)s1 (configuration not stated),u,0,4%,1%,-3%,u
CCOC(=O)c1nc2c(ccc3ccccc32)cc1C,14%,x,u,u,u,-9%
CC1CCN(C(=O)CCC(=O)Nc2nnc(C3CCCCC3)s2)CC1,u,57,9%,u,0%,-2%
Cc1cc(C)nc(SCC(=O)NC2CCCCC2C)n1 (configuration not stated),19%,23,1%,5%,-386%,-9%
COc1cccc(-c2cc(C(=O)NCC3CCCO3)on2)c1 (configuration not stated),14%,5,u,-3%,-1%,5%
COc1ccc(NC(=O)C2CCCCN2N)cc1OC (configuration not stated),u,-12,-19%,3%,-3%[9.22 µM],18µM*
COc1cccc(C(=O)Nc2ccccc2C(=O)OCc2cc(=O)n3c4c(sc3n2)CCCC4)c1,u,x,x,x,x,16µM*
Cn1c(=O)c2c(nc(N/N=C/c3ccncc3)n2Cc2ccccc2)n(C)c1=O,u,76,u,-5%,-19%,u
O=C(CSc1nc(-c2ccccc2)c(-c2ccccc2)[nH]1)Nc1ccc2c(c1)OCO2,u,22,5%,u,u,13µM*

# Compound activity deposited in PubChem BioAssay by National Center for Advancing Translational Sciences (NCATS).
